Source: PubChem
Only some compounds are listed: those with a hit (about 4.7% of all), similar ones and a draw of the others.
Efflux pump inh – inhibitors of Candida efflux pumps in yeast, primary screen, S. cerevisiae, Nile Red, multiplex; S. cerevisiae Candida pump triplex; inhibition, % at 10 µM; AID 485275, 2010; 330,000 tested, 0.44% active;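 active means plate passing quality check with inhibition over a set limit, or well fluorescence over plate mean plus 4 SD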;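 further: Nile Red retained in pooled yeast measured as flow cytometry median fluorescence; 0% = buffer negative control and 100% = Enniatin B positive control; higher means more Nile Red kept so more efflux inhibition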
PABP FP inh – PABP poly(A) RNA binding inhibitors, primary screen, biochemical, fluorescence polarization, uHTS | 290,000 tested, 1% active | inhibition, % at 35 µM | Polyadenylate-binding protein 1 (Homo sapiens), P11940;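 further: calls also rest on retests at 20 µM and on dose response follow-up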
eIF4H FP inh – human eIF4H binding inhibitors, primary screen, translation initiation inhibitor project, biochemical, uHTS, fluorescence polarization; inhibition, % at 35 µM; 290,000 tested, 0.94% active; AID 2012, 2009; eIF4H fluorescence polarization binding assay;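 further: calls also rest on retests at 20 µM and on dose response follow-up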
ALR H2O2 inh – inhibitors of human ALR sulfhydryl oxidase, primary screen, biochemical, H2O2 detection, HRP-luminol luminescence, single point | FAD-linked sulfhydryl oxidase ALR (Homo sapiens), P55789 | purified ALR, DTT oxidation | inhibition, % (no concentration beside the values) | 290,000 tested, 3.8% active | AID 485317, 2010;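 active means mean replicate inhibition above about 79%, with every replicate also reaching it, limit read from the data; inconclusive means only one of the two criteria met; inactive means mean below limit and not every replicate reaching it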
Target sequence (P55789 whole entry, looked up): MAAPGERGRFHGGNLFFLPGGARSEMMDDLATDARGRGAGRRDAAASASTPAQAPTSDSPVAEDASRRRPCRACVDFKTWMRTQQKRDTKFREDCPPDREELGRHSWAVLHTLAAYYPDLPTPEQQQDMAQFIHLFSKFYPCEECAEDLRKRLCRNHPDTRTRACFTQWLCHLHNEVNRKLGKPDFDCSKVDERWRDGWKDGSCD
MLLE-PAM2 inh – inhibitors of PABP1 MLLE–PAM2 peptide binding, primary screen, biochemical, fluorescence polarization, FITC-PAM2, GST-MLLE | Polyadenylate-binding protein 1 (Homo sapiens), P11940 | inhibition, % at 20 µM | 360,000 tested, 0.36% active | AID 588489, 2011; in the data active means inhibition above about 35%, passing the limit was not always enough;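 further: plate controls were DMSO wells with GST-MLLE for no effect and wells lacking GST-MLLE protein for full effect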
UBC9 SUMO inh – inhibitors of in vitro SUMOylation cascade, primary screen, biochemical, HTRF, uHTS. HTRF SUMOylation assay, SAE1/SAE2 + UBC9. inhibition, % at 35 µM. 290,000 tested, 0.36% active. AID 2006, 2009; in the data active means inhibition above about 50%, passing the limit was not always enough; inconclusive means no clear call, values can overlap the other calls
Target sequence (P63279 whole entry, looked up): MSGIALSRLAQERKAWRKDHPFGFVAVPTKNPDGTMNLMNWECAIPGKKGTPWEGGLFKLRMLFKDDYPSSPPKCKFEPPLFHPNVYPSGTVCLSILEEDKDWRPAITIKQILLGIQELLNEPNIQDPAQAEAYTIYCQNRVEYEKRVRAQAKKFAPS
* hit, by the source's call; ? = inconclusive; . = not tested or not shown. Unless noted, how the calls were made is not given here.

SMILES	Efflux pump inh	PABP FP inh	eIF4H FP inh	ALR H2O2 inh	MLLE-PAM2 inh	UBC9 SUMO inh
O=C(NC(=S)Nc1ccc(S(=O)(=O)Nc2nccs2)cc1)c1ccccc1	0	-9	-1	3	39*	-7
CN(C)C=NC(=O)c1cn(-c2ccc(F)cc2)c(=O)c2ccccc12	0	82	9.9*	-5	7	1
O=C1CSC(c2ccccc2[N+](=O)[O-])N1c1ccccc1 (stereo not given)	0	-10	0	99*	28	18
COCCCn1c(=S)[nH]c2sc3c(c2c1=O)CCCS3	0	1	16	99*	-61	-9
CN(C)c1ccc(-c2csc(C(C)(O)c3ccc(F)c(F)c3)n2)cc1 (stereo not given)	.	.	.	.	-7	.
NS(=O)(=O)c1ccc(N/N=C/c2ccc[nH]2)c([N+](=O)[O-])c1	0	11	-4	97*	7	-13
Oc1ccc(/C=N/Nc2cccc3cccnc23)c(O)c1	0	11	-7	84*	5	16
Cc1cccc(-n2c(O)c(C=Nc3cc(O)ccc3C)c3ccccc3c2=O)n1	0	2	?	.	9	16
C=CCn1c(COc2cc(C)ccc2C(C)C)nnc1SCC(=O)c1c(N)n(C)c(=O)n(C)c1=O	0	-5	-5	-13	-26	10
CCOC(=O)N1CCN(C(=O)CCCn2c(=S)[nH]c3ccccc3c2=O)CC1	0	6	4	60	-46	0
Cc1cc(C)nc(NNC(=O)c2ccccc2O)n1	0	-9	3	95*	-17	4
C/C(=N\NC(=O)c1ccc(NS(=O)(=O)c2cccs2)cc1)c1ccc(O)cc1O	0	-1	3	99*	4	22
CN(C)C(=O)c1c(-c2ccccc2)oc2ccc(O)cc12	0	3	4	98*	11	27
CC1CCN(S(=O)(=O)c2ccc(C(=O)Nc3sccc3C(N)=O)cc2)CC1	0	8	-12	9	2	1
CCCOc1ccc(/C=N/NC(=O)CSc2ccccn2)cc1OC	0	-4	16	.	10	16
Cc1cc2cc(CNC(=O)COc3ccccc3)ccc2n1C	0	10	9	-11	50*	-2
CCCCCn1c(NC2CCCCC2)nc2c1c(=O)[nH]c(=O)n2C	0	-1	2	30	4	-1
O=C(/C=C/c1cccs1)Nc1sc2c(c1C(=O)O)CCCC2	0	19	-5	88*	11	30
O=C(CC[C@H]1O[C@@H](n2cnc3c(NC(=O)c4ccccc4)ncnc32)[C@H](O)[C@@H]1O)NCc1ccc2c(c1)OCO2	.	.	.	.	1	.
CCn1c(C)c(C(C)=O)c(NCc2ccccc2)nc1=S	0	10	-5	98*	17	21
Cc1ccc(-n2nc3ccc(N)cc3n2)c(C)c1	0	-3	14	-8	-7	50*
CC(=O)N1CCN=C1SCc1ccc(F)cc1	0	-4	-7	99*	-1	7
O=C1C(Br)=Cc2cccc3cccc1c23	1	?	?	-1	83	23
Cc1ccc(C2=CC(c3ccccc3)n3ncnc3N2)cc1 (stereo not given)	0	.	.	.	30	.
Cc1cc(N)n2ncc(-c3ccccc3)c2n1	0	-3	-4	90*	0	7
SMILES	Efflux pump inh	PABP FP inh	eIF4H FP inh	ALR H2O2 inh	MLLE-PAM2 inh	UBC9 SUMO inh
CCCCNC(=O)C1(C)CCC(=O)N1CCCn1ccnc1 (stereo not given)	.	.	.	.	14	.
COc1ccc(NC(=S)Nc2cccc(C(C)=O)c2)cc1OC	0	-2	4	-10	21	2
CN(Cc1ccc2nsnc2c1)C(=O)C1CCC(=O)N(CCc2ccccc2)C1 (stereo not given)	.	.	.	.	1	.
O=c1cc(CNc2cc(Cl)ccc2Cl)nc2sccn12	0	7	-8	-7	-13	2
Nc1c(C(=O)N2CCCCC2)sc(=S)n1-c1ccccc1	0	10	-3	99*	37	-4
COCCn1c(SCC(=O)c2cc(C)n(C)c2C)nc2ccccc2c1=O	0	-2	8	99*	9	14
Cc1nn(-c2ccccc2)c2nc(-c3ccco3)cc(C(=O)O)c12	0	66*	88*	97*	6	28
Oc1ccc(CN2CCCCC2)c2cccnc12	0	-11	85*	-11	16	-11
O=C(CCS(=O)(=O)c1ccc(Br)cc1)NCCc1ccccc1	0	24	82	-1	2	12
O=C(/C=C/c1ccco1)NCc1ccco1	0	60*	86*	43	-11	12
CCN1C(=O)c2ccc(C(=O)Nc3ccc(O)cc3C)cc2C1=O	0	3	7	99*	12	7
Cn1c(CNc2nc3ccccc3n2C)nc2ccccc21	0	-8	-2	-3	7	11
COc1ccccc1NC(=O)c1cc2cc(Br)ccc2cc1O	0	28	80*	6	-6	41
COc1cc(C(=S)N(C)C)ccc1O	0	-4	-19	92*	26	-1
C/C(N)=C(/C#N)C(=O)COC(=O)c1cc2c(s1)CCCC2	0	-9	10	11	1	1
Cc1nc2ccc(-c3nc4ccc(N)cc4[nH]3)cc2[nH]1	0	36	23	100*	-2	?
O=[N+]([O-])c1ccc(C(O)CN2CCN(c3ccccc3)CC2)cc1 (stereo not given)	0	11	-6	7	-6	1
COc1ccc(NC(=O)N(C)C[C@H]2OCCCC[C@H](C)Oc3ccc(NS(=O)(=O)c4cn(C)cn4)cc3C(=O)N([C@H](C)CO)C[C@@H]2C)cc1	.	.	.	.	-25	.
O=C(O)C1C2C=CC(C2)C1C(=O)Nc1ccc2c(c1)OCCO2 (stereo not given)	0	26	-2	-29	-1	9
COc1ccccc1/C=C/C=N/NC(=O)c1cc(-c2ccco2)[nH]n1	0	19	42	98*	-13	55
O=S(=O)(c1ccccc1)c1nc(NCc2ccccc2)sc1Cl	0	6	-6	-5	-8	-13
CCOC(=O)CCSc1nc(-c2ccc3c(c2)OCO3)cc(C(F)(F)F)c1C#N	0	-5	-6	26	-5	2
